In PubChem BioAssay:
Calls of active or inactive are those of the source. Unless noted, how the calls were made is not given here.

Experiments:
[1] = resazurin metabolic signal in HepG2 cells – cell-based, resazurin fluorescence, 24 h, PK04 Diversity Set, profiling panel (AID 1172); conditions: HepG2 viability, higher = more signal
[2] = budding yeast growth changes without added modifier – OD600, strain BY4716, 24 h, basal condition, primary screen (AID 1173); conditions: S. cerevisiae BY4716 growth, OD600, 24 h; higher = more signal, called active from +8 up or from −8 down
[3] = viability profiling in MM1S myeloma cells – cell-based, resazurin fluorescence, basal, 24 h, PK04 Diversity Set, profiling panel (AID 1174); conditions: higher = more signal, called active from +8 up or from −8 down;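 further: MM1S multiple myeloma cell line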
[4] = target: Dihydroorotate dehydrogenase (quinone), mitochondrial (Plasmodium falciparum (isolate 3D7)) (UniProt Q08210); assay: inhibition of P. falciparum DHODH – biochemical, C-terminal His tag, absorbance 600 nm, primary screen (AID 1175); conditions: PfDHODH enzyme, DCIP absorbance 600 nm; higher = more signal, called active from +8 up or from −8 down;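 further: recombinant parasite enzyme with a five histidine tag at its C terminus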
Sequence of Dihydroorotate dehydrogenase (quinone), mitochondrial (Plasmodium falciparum (isolate 3D7)) (Q08210 whole entry, looked up): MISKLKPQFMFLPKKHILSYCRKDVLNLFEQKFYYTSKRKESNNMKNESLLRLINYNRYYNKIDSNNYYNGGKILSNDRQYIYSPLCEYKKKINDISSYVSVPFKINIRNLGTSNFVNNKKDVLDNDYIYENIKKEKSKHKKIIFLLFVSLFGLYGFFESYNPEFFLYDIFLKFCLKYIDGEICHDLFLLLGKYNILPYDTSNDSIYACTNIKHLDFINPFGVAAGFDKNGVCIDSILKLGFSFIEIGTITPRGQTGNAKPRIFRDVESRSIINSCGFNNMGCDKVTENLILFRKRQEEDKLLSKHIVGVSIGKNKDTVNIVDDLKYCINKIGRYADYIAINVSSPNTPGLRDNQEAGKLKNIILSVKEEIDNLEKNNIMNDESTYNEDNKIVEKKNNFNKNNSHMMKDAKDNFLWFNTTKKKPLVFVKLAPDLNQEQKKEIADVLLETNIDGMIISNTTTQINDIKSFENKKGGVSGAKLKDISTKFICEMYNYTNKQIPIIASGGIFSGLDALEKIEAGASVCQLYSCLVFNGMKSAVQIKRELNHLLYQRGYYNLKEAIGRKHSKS

[5] = inhibition of PAO1 biofilm formation – strain PAO1, LB-PBS medium, absorbance 600 nm, primary screen (AID 1176); conditions: P. aeruginosa PAO1 growth/biofilm, A600, 12 h; higher = more signal
[6] = growth modulation of vineyard yeast isolate – strain RM11-1a, OD600, basal, 24 h, primary screen (AID 1177);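 further: cultures grown under basal conditions with no added stressor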; conditions: S. cerevisiae RM11-1a growth, OD600, 24 h; higher = more signal, called active from +8 up or from −8 down
[7] = growth of efflux-deficient E. coli DRC39 – strain DRC39, OD650, 24 h, E. coli filamentation inducers, primary screen (AID 1178);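 further: growth measured as culture turbidity by optical density at 650 nm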; conditions: E. coli DRC39 acrAB, higher = more signal, called active from +8 up or from −8 down
[8] = growth of efflux-deficient E. coli DRC39 – strain DRC39, OD650, 48 h, E. coli filamentation inducers, primary screen (AID 1179);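 further: screen aims at cell division blockers that make cells filament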; conditions: E. coli DRC39 delta-acrAB growth, higher = more signal, called active from +8 up or from −8 down
[9] = viability profiling in RPMI8226 myeloma cells – cell-based, resazurin fluorescence, basal, 24 h, PK04 Diversity Set, profiling panel (AID 1180); conditions: higher = more signal;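 further: RPMI8826 multiple myeloma cell line at 5000 cells per well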
[10] = target: E3 ubiquitin-protein ligase XIAP (Homo sapiens) (UniProt P98170); assay: small molecules binding XIAP protein – biophysical, small-molecule microarray, fluorescence 635 nm, primary screen (AID 1181); conditions: higher = more signal;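 further: score merges 667 nm emission and signal to noise over triplicate slides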
Sequence of E3 ubiquitin-protein ligase XIAP (Homo sapiens) (P98170 whole entry, looked up, the tested form may be a part): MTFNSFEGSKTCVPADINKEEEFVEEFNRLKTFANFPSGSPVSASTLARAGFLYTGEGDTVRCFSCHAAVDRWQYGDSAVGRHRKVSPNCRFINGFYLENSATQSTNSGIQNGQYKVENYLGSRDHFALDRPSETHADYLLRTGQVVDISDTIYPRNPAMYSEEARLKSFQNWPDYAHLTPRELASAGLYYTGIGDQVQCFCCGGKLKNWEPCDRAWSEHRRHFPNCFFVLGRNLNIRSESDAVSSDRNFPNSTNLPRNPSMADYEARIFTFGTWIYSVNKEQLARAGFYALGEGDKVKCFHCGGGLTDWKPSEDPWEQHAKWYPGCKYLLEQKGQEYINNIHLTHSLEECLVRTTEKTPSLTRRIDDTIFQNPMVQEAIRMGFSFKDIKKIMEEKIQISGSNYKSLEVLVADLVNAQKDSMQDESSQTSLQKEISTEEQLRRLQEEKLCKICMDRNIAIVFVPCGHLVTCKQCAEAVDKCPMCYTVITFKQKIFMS

[11] = tested on: XIP peptide (Xip251-270) binding; assay: XIP fragment 251-270 binding compounds – biochemical, small-molecule microarray, fluorescence 635/667 nm, 0.1 µg/mL protein, primary screen (AID 1182); conditions: fluorescent protein binding, 635 nm, higher = more signal, called active from +8 up or from −8 down
[12] = tested on: XIP peptide (Xip251-270); assay: compounds binding XIP fragment 251-270 – biochemical, small-molecule microarray, fluorescence 635/667 nm, 0.5 µg/mL protein, primary screen (AID 1183); conditions: fluorescence 635 nm, higher = more signal
[13] = blood-stage malaria parasite viability loss – strain 3D7, DAPI fluorescence, 100 nL, primary screen (AID 1184);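 further: parasites grown inside human red blood cells in medium with human serum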; conditions: P. falciparum 3D7 growth, 3 d, higher = more signal
[14] = target: Homeobox protein Hox-A13 (Mus musculus) (UniProt Q62424); assay: disruptors of Hoxa13 oligonucleotide interaction – biochemical, fluorescence polarization, labeled oligonucleotide, primary screen (AID 1185); conditions: Hoxa13:DNA binding, 15 min, higher = more signal, called active from +8 up or from −8 down
Sequence of Homeobox protein Hox-A13 (Mus musculus) (Q62424 whole entry, looked up): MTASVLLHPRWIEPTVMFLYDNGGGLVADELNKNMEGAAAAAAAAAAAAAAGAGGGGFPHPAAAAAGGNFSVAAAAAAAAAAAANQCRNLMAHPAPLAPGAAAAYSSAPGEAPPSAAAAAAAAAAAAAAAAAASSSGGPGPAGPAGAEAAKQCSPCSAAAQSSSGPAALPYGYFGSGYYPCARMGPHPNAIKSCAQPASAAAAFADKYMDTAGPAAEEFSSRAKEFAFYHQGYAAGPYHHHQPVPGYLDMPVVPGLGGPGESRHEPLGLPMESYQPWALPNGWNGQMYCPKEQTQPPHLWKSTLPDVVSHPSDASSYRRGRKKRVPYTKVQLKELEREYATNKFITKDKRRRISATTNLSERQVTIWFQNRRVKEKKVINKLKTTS

[15] = blockers of DNA damage checkpoint Chk1 activation – imaging, HeLa, hydroxyurea, phospho-Chk1 antibody, percent positive cells, primary screen (AID 1186); conditions: hydroxyurea-induced phospho-Chk1 immunofluorescence imaging, higher = more signal
[16] = blockers of DNA damage checkpoint Chk1 activation – imaging, HeLa, hydroxyurea, phospho-Chk1 nuclear intensity, primary screen (AID 1187); conditions: hydroxyurea-induced phospho-Chk1 immunofluorescence imaging, higher = more signal

Structure (SMILES)	z-score [1]	z-score [2]	z-score [3]	composite z-score [4]	z-score [5]	z-score [6]	z-score [7]	z-score [8]	z-score [9]	composite z-score [10]	composite z-score [11]	composite z-score [12]	z-score [13]	z-score [14]	z-score [15]	z-score [16]
CN1C(=O)C2C=CC(C(O)c3cccc4ccccc34)N(NC(=O)OC(C)(C)C)C2C1=O (centres undefined)	-1.12	-3.8 (inactive)	-0.776 (inactive)	-0.878 (inactive)	0.378 (inactive)	-0.0808 (inactive)	-0.555 (inactive)	-0.403 (inactive)	-0.693	0.156	0.704 (inactive)	0.586	0.99	-3.88 (inactive)	0.326 (inactive)	-0.397 (inactive)
O=C1NC(=O)C2C1C=CC(C(O)CCc1ccccc1)N2Nc1ccccn1 (centres undefined)	-0.875	0.725 (inactive)	-0.871 (inactive)	-0.505 (inactive)	1.65 (inactive)	-1.07 (inactive)	0.696 (inactive)	1.07 (inactive)	-0.717	0.107	0.415 (inactive)	0.932	0.581	-0.354 (inactive)	-0.181 (inactive)	-0.426 (inactive)
CC1CC/C=C\[C@H]2OC34C=CCN(Cc5ccccc5)C(=O)[C@H]3N(CCO)C(=O)[C@@H]4C2C(=O)O1 (some centres undefined)	-0.811	-0.73 (inactive)	0.32 (inactive)	0.622 (inactive)	-0.758 (inactive)	0.606 (inactive)	0.98 (inactive)	0.566 (inactive)	0.301	-0.147	0.449 (inactive)	0.108	-1.56	-4.51 (inactive)	-0.455 (inactive)	-0.466 (inactive)
N#Cc1ccc(NN2C(C(O)c3ccco3)C=CC3C(=O)N(c4ccccc4)C(=O)C32)cc1 (centres undefined)	-0.674	-0.36 (inactive)	-0.512 (inactive)	0.0512 (inactive)	1.07 (inactive)	0.293 (inactive)	-2.14 (inactive)	-2.13 (inactive)	-0.607	0.0794	-0.323 (inactive)	0.347	1.1	-1.96 (inactive)	-0.124 (inactive)	-0.228 (inactive)
COCCOC(=O)N1C(=O)[C@@]2(c3cc(C#CCNC(N)=O)ccc31)[C@H](C(N)=O)[C@H]1C(=O)O[C@H](c3ccccc3)[C@H](c3ccccc3)N1[C@@H]2c1ccc(OCCO)cc1	-0.195	0.713 (inactive)	-0.508 (inactive)	0.506 (inactive)	0.995 (inactive)	1.62 (inactive)	0.152 (inactive)	-0.0952 (inactive)	-1.09	-0.188	-0.0439 (inactive)	0.549	0.101	-2.08 (inactive)	0.358 (inactive)	0.489 (inactive)
COCC(=C=CC[C@@H](O)c1ccccc1OCCO)C[C@@H](O)c1ccccn1	-0.415	-1.42 (inactive)	-0.249 (inactive)	-10.8 (active)	0.354 (inactive)	-0.572 (inactive)	-0.268 (inactive)	-0.268 (inactive)	-0.348	-0.0541	0.416 (inactive)	0.76	-0.991	-6.18 (inactive)	0.413 (inactive)	0.289 (inactive)
COCCOC(=O)N1C(=O)[C@@]2(c3cc(C#CCNC(N)=O)ccc31)[C@H](C(=O)N1CCCCCCC1)[C@H]1C(=O)O[C@H](c3ccccc3)[C@H](c3ccccc3)N1[C@@H]2c1ccc(OCCO)cc1	-0.178	0.971 (inactive)	-0.237 (inactive)	-0.0134 (inactive)	2.73 (inactive)	1.59 (inactive)	-0.0272 (inactive)	0.531 (inactive)	0.176	0.0471	0.0447 (inactive)	0.28	-1.77	-15.8 (active)	-0.0977 (inactive)	-0.64 (inactive)
C[C@]12C(=O)N(CCCCCO)[C@@H]3C(=O)N(c4ccc(Cl)cc4)CC=CC31O[C@@H]1/C=C\CCCOC(=O)C12 (some centres undefined)	-0.626	-0.225 (inactive)	0.194 (inactive)	-0.841 (inactive)	-0.677 (inactive)	-0.605 (inactive)	-0.308 (inactive)	-0.175 (inactive)	-0.135	0.234	0.951 (inactive)	0.0211	1.77	-4.29 (inactive)	0.0276 (inactive)	0.596 (inactive)
COCCOC(=O)N1C(=O)[C@@]2(c3cc(C#CCNC(N)=O)ccc31)[C@H](c1ccc(OCCO)cc1)N1[C@H](c3ccccc3)[C@H](c3ccccc3)OC(=O)[C@H]1[C@@H]2C(=O)N1CCN(c2ncccn2)CC1	0.26	1.51 (inactive)	-0.0528 (inactive)	-0.239 (inactive)	2.5 (inactive)	2.05 (inactive)	-0.157 (inactive)	-0.327 (inactive)	0.0246	0.1	-0.299 (inactive)	0.245	-1.91	0.513 (inactive)	-0.117 (inactive)	-0.434 (inactive)
COCCOC(=O)N1C(=O)[C@@]2(c3ccccc31)[C@H](c1ccc(OCCO)cc1)N1[C@H](c3ccccc3)[C@H](c3ccccc3)OC(=O)[C@H]1[C@@H]2C(=O)NC[C@H](O)c1ccccc1	0.37	1.96 (inactive)	-0.261 (inactive)	-1.93 (inactive)	2.32 (inactive)	2.94 (inactive)	0.271 (inactive)	0.193 (inactive)	-0.25	-0.148	0.103 (inactive)	0.808	-1.64	-4.23 (inactive)	0.228 (inactive)	0.726 (inactive)
CC1=C2[C@@H](CCc3ccccc3)OB(O)C[C@@H]2[C@@H]2C(=O)C=CC(=O)[C@@H]2C1	-0.548	-17.6 (active)	-1.06 (inactive)	-3.6 (inactive)	0.589 (inactive)	-0.055 (inactive)	-0.367 (inactive)	-0.0244 (inactive)	-1.13	0.0325	-0.387 (inactive)	0.403	-1.15	-6.24 (inactive)	1.15 (inactive)	1.1 (inactive)
Cc1ccc(S[C@]2(C(=O)NCc3ccccc3)CC(=O)N(C3Cc4ccccc4C3)[C@@H]2c2ccc(CO)cc2I)cc1	-0.0974	-2.95 (inactive)	-2.61 (inactive)	-1.29 (inactive)	0.761 (inactive)	-2.63 (inactive)	0.964 (inactive)	1.52 (inactive)	-1.89	-0.315	1.77 (inactive)	0.23	0.237	-1.78 (inactive)	-0.424 (inactive)	-0.164 (inactive)
[N-]=[N+]=Nc1ccccc1[C@H]1OC(c2ccc(OCCCO)cc2)=N[C@@]1(Cc1ccccc1)C(=O)NCc1ccccc1	-0.171	-1.95 (inactive)	-3.89 (inactive)	0.928 (inactive)	0.124 (inactive)	-0.947 (inactive)	2.01 (inactive)	1.76 (inactive)	-3.99	0.0917	1.39 (inactive)	0.596	-2.24	-2.71 (inactive)	-0.684 (inactive)	-0.5 (inactive)
Cc1cc(C)c(C(O)C2C=CC3C(=O)N(c4ccccc4)C(=O)C3N2Nc2ccc([N+](=O)[O-])cc2)c(C)c1 (centres undefined)	-0.221	0.414 (inactive)	-0.237 (inactive)	-0.212 (inactive)	1.64 (inactive)	0.258 (inactive)	-0.777 (inactive)	-0.624 (inactive)	0.0375	0.0827	0.756 (inactive)	0.783	-0.569	-1.86 (inactive)	0.487 (inactive)	0.596 (inactive)
C=CCC(OC(C)=O)[C@@H]1[C@@H](N(Cc2cc3ccccc3o2)C(=O)Cc2ccc(OC)cc2)c2cc(OCCCO)ccc2N1C(=O)c1ccc(-c2ccccc2)cc1 (some centres undefined)	-0.877	-0.464 (inactive)	1.05 (inactive)	0.849 (inactive)	-0.558 (inactive)	0.275 (inactive)	0.66 (inactive)	0.16 (inactive)	0.337	-0.0575	-0.341 (inactive)	-0.236	-2.84	-1.11 (inactive)	0.298 (inactive)	0.549 (inactive)
COCCCNC(=O)[C@@]1(Cc2ccccc2I)c2ccccc2C(=O)N(Cc2ccccc2Cl)[C@H]1c1ccc(CO)cc1	1.01	-1 (inactive)	1.59 (inactive)	-0.278 (inactive)	0.112 (inactive)	-0.0403 (inactive)	0.0867 (inactive)	0.607 (inactive)	1.82	0.186	1.75 (inactive)	0.595	-1.22	-4.93 (inactive)	-0.152 (inactive)	0.187 (inactive)
CCCCCCC#C[Si](O[C@H](c1ccccc1)c1cn(Cc2cccc(Cl)c2)nn1)(C(C)C)C(C)C	0.809	-0.419 (inactive)	1.31 (inactive)	-0.0872 (inactive)	0.101 (inactive)	0.738 (inactive)	0.804 (inactive)	1.19 (inactive)	2.01	-0.0447	-0.301 (inactive)	0.0372	-0.464	1.16 (inactive)	-0.195 (inactive)	-0.272 (inactive)
COC(=O)[C@@]1(Cc2ccc(F)cc2)[C@H]2c3cc(C(=O)N(C)C)n(CCSCCO)c3C[C@H]2CN1C(=O)c1ccccc1	-0.234	-0.0857 (inactive)	-0.42 (inactive)	-0.467 (inactive)	0.399 (inactive)	0.0891 (inactive)	-0.514 (inactive)	-0.32 (inactive)	-0.107	-0.234	0.235 (inactive)	0.0692	-0.404	-4.76 (inactive)	0.511 (inactive)	0.469 (inactive)
C=CCC(OC(C)=O)[C@@H]1[C@@H](N(Cc2ccc(-c3ccccc3)cc2)C(=O)Cc2ccc(OC)cc2)c2cc(OCCCO)ccc2N1C(=O)c1ccc(-c2ccccc2)cc1 (some centres undefined)	0.192	-1.13 (inactive)	0.833 (inactive)	-0.0887 (inactive)	-0.24 (inactive)	-0.754 (inactive)	1.57 (inactive)	0.807 (inactive)	0.989	0.233	-0.0622 (inactive)	-0.698	-2.91	-1.52 (inactive)	-0.244 (inactive)	0.158 (inactive)
